Screening results deposited in PubChem by several laboratories.
DSG3 Ab inh: inhibitors of pemphigus antibody binding to DSG3, primary screen, biochemical, bead-based, flow cytometry, scFv-GFP; Desmoglein-3 (Homo sapiens), P32926; 310,000 tested, 0.48% active; binding (percent of control), % at 10 µM; DSG3-coupled beads, scFv-anti-DSG3-GFP binding; active compounds read low; AID 588358, 2011;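 active = binding more than 3 SD below its plate's average and above zero; inconclusive = below that plate limit but binding exactly zero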;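 also: hits lower antibody fragment binding to DSG3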
LANA-H2B inh: blockers of LANA interaction with H2A/H2B – biochemical, FP readout, HTS, primary screen; inhibition, % (no concentration beside the values); cell-free LANA-H2A/H2B peptide, fluorescence polarization; Protein LANA1 (Human herpesvirus 8 type P (isolate GK18)), Q9QR71; 320,000 tested, 0.6% active; in the data active = inhibition mostly above about 10%, no sharp cut-off; inactive = mostly below about 6.7%
HDAC3 inh: HDAC3 deacetylase inhibitors, primary screen, biochemical, fluorescence, cell-free homogeneous. recombinant HDAC3, fluorogenic peptide/trypsin coupled. AID 2718, 2010. Histone deacetylase 3 (Homo sapiens), O15379. inhibition, % at 8.3 µM. 320,000 tested, 0.15% active; in the data active = inhibition above about 26%, passing the limit was not always enough; inconclusive = no clear call, values can overlap the other calls
PKD1 kinase inh: inhibitors of human PKD1 kinase, biochemical, fluorescence polarization; Serine/threonine-protein kinase D1 (Homo sapiens), Q15139; PKD1 kinase fluorescence polarization assay; inhibition, % (test concentration not listed); 200,000 tested, 0.056% active; AID 797, 2007
GRK2 inh: compounds blocking aptamer binding on GRK2 – biochemical, human GRK2, bead flow cytometry, HTS, primary screen | Beta-adrenergic receptor kinase 1 (Homo sapiens), P25098 | FAM-aptamer displacement from GRK2 | 330,000 tested, 0.59% active | inhibition of aptamer binding, % at 10 µM;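 active = inhibition of aptamer binding above 40%, roughly 3 SD of noise, on plates passing a quality check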;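 also: median bead fluorescence of bound FAM aptamer so fluorescent compounds give negative values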
VLA-4 inh: inhibition in human VLA-4 binding assay, primary screen, VLA-4 allosteric modulator project, MLPCN library, flow cytometry, VLA-4 expressing cells; ligand binding flow cytometry; AID 2557, 2010; inhibition, % (about 7 µM as worked out from the volumes in the protocol); 330,000 tested, 0.2% active; Integrin alpha-4 (Homo sapiens), P13612
GRK2 CP1: GRK2 aptamer-displacing inhibitors, retest, confirmation, biochemical, cherry pick 1, bead flow cytometry; shares compounds with GRK2 inh; bead-bound GRK2, FAM-aptamer displacement; aptamer displacement, % at 10 µM; 2,000 tested, 4% active;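 active = aptamer displacement above 40%, near three times the noise of non-fluorescent compounds, on plates passing quality checks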;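 also: negative values mostly reflect intrinsic compound fluorescence rather than true enhancement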
Aptamer quench: quenches fluorescent RNA aptamer, GRK2 hit artifact. Fluorescent RNA aptamer beads, quenching, flow cytometry; active compounds read high. shares compounds with GRK2 inh. 110 tested, under 10 active. fluorescence change (kMESF span), kMESF (test concentration not listed);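 active = compounds whose bead fluorescence drops by more than 37 kMESF across the dose range, marking them as dye quenchers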
Aptamer quench SP: counter-screen for GRK2 aptamer inhibitors: fluorescent aptamer quenchers. shares compounds with GRK2 inh. Carboxyfluorescein RNA aptamer on beads, flow cytometry quenching; active compounds read low. fluorescence response (% of DMSO), % at 10 µM. 2,000 tested, under 10 active;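 active = compounds that quench the bead-bound fluorescent RNA probe, cutting fluorescence to under half of the solvent control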;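 also: counterscreen run without GRK2 so only probe quenching by compound is measured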
GRK2 confirm 2: GRK2 aptamer-displacing inhibitors, hit retest, confirmation, biochemical, cherry pick 2, bead flow cytometry. shares compounds with GRK2 inh. bead-bound GRK2, FAM-aptamer displacement. inhibition of aptamer binding, % at 10 µM. 360 tested, under 10 active;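 active = inhibition of aptamer binding above 40%, about triple the noise seen with nonglowing compounds, on plates passing quality control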;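 also: negative values mostly come from compounds that fluoresce themselves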
FAM quench SP: quenches fluorescent RNA aptamer, GRK2 hit artifact. carboxyfluorescein RNA aptamer beads, flow cytometry quenching; active compounds read low. 360 tested, under 10 active. shares compounds with GRK2 inh. fluorescence response vs DMSO, % at 10 µM. AID 588494;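 active = response vs DMSO under 50%, meaning signal dropped by over half, treated as fluorescence quencher; inconclusive = no clear call, values can overlap the other calls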;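 also: labelled aptamer on streptavidin beads without GRK2 as a quench counter-screen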
Large screens that a line does not name were inactive (follow-up assays come after a bar, where shown). Sampled rows, rich in hits. Any-hit rate of the full collection: about 1.8%. Rule as the data show it, unless noted: active = inhibition above about 50%; inactive = the rest.

O=C(NN1C(=O)/C(=C/C=C/c2ccco2)SC1=S)c1ccncc1	GRK2 inh 79.0 (no result: HDAC3 inh, PKD1 kinase inh) | GRK2 CP1 inactive | Aptamer quench SP inactive
COc1cc(NC(=O)COc2ccccc2C)ccc1NC(=O)c1ccco1	GRK2 inh 51.0 (no result: PKD1 kinase inh) | GRK2 confirm 2 inactive | FAM quench SP inactive
COc1ccc(C(=O)Nc2ccccc2NC(=O)c2ccco2)cc1OC	GRK2 inh 44.0 (no result: DSG3 Ab inh) | GRK2 CP1 inactive | Aptamer quench SP inactive
COc1ccc(-c2cc(C(=O)NCc3ccc(Cl)cc3)no2)cc1OC	none | GRK2 CP1 inactive | Aptamer quench SP inactive
Cc1cn(C2OC(COC(=O)c3ccccc3)C(OC(=O)c3ccccc3)C2OC(=O)c2ccccc2)c(=O)[nH]c1=O (stereo unspecified)	GRK2 inh 100 (no result: DSG3 Ab inh, LANA-H2B inh, HDAC3 inh) | GRK2 CP1 inactive | Aptamer quench SP inactive
O=C1CC(c2ccc3c(c2)OCCO3)Oc2ccc([N+](=O)[O-])cc21 (stereo unspecified)	GRK2 inh 42 (no result: PKD1 kinase inh) | GRK2 CP1 inactive | Aptamer quench SP inactive
O=C(Nc1ccc(F)cc1F)c1noc2c1CCC2	GRK2 inh 59.0 | GRK2 CP1 inactive | Aptamer quench SP inactive
C#CCOCCOCCOCCNc1nc(N2CCOCC2)nc(N2CCN(C(=O)CCCCCCCCCCNC(=O)[C@H](CO)n3cc(CCCSC)nn3)CC2)n1	GRK2 inh 50.0 (no result: PKD1 kinase inh) | GRK2 CP1 inactive | Aptamer quench SP inactive
O=C(OCC(=O)N1CCN(S(=O)(=O)c2ccccc2)CC1)C1CCC1	GRK2 inh 59 (no result: PKD1 kinase inh) | GRK2 confirm 2 inactive | FAM quench SP inactive
COCCCn1c(=NC(=O)c2ccncc2)c(C#N)cc2c(=O)n3cccc(C)c3nc21	none (no result: DSG3 Ab inh)
COc1ccc(OC)c(NC(=O)Cc2c(C(=O)O)n(C)c3ccccc23)c1	GRK2 inh 47.0 (no result: PKD1 kinase inh) | GRK2 confirm 2 inactive | FAM quench SP inactive
CCOC(=O)C1CN(C(=O)OCC)CC1=NNC(N)=O (stereo unspecified)	none (no result: LANA-H2B inh, HDAC3 inh, PKD1 kinase inh, GRK2 inh, VLA-4 inh)
COc1ccc(CC(=O)N2CCc3ccccc3C2)cc1	none (no result: PKD1 kinase inh)
CN(CC(=O)Nc1ccc(N2CCOCC2)cc1)C(=O)COc1ccccc1F	none (no result: PKD1 kinase inh)
Cn1ccnc1C1CCCCN1Cc1nc(Cc2cccc(C(F)(F)F)c2)no1 (stereo unspecified)	DSG3 Ab inh inconclusive | GRK2 CP1 inactive | Aptamer quench SP inactive
CC(C)C[C@H](NC(=O)c1[nH]cnc1C(=O)N[C@@H](Cc1ccccc1)C(=O)OC(C)(C)C)C(=O)OC(C)(C)C	none (no result: PKD1 kinase inh)
COc1ccc2nc(NCc3ccc(OC)c(OC)c3OC)sc2c1	none (no result: LANA-H2B inh, HDAC3 inh, PKD1 kinase inh, GRK2 inh, VLA-4 inh)
CSc1ccc(C(=O)C2CCCN(C(=O)CCCn3cncn3)C2)cc1 (stereo unspecified)	GRK2 inh 76 | GRK2 CP1 inactive | Aptamer quench SP inactive
Cc1ccccc1NC(=O)CC1SC(=O)N(c2ccccc2)C1=O (stereo unspecified)	none
CCOC(=O)c1cc(CN2CCOCC2)oc1-c1ccccc1	DSG3 Ab inh inconclusive, GRK2 inh 69 | GRK2 CP1 inactive | Aptamer quench SP inactive
CN(C)c1cccc(C(=O)OCc2cc(=O)oc3cc(O)ccc23)c1	GRK2 inh 54 (no result: DSG3 Ab inh) | GRK2 CP1 55 | Aptamer quench inactive | Aptamer quench SP inactive
Nc1cc2c(cc1Cl)N(Cc1ccccc1)C(=O)CO2	none (no result: PKD1 kinase inh)
Cc1c(NC(=O)c2cccc(NC(=O)COc3cccc(Br)c3)c2)c(=O)n(-c2ccccc2)n1C	none (no result: DSG3 Ab inh, PKD1 kinase inh)
Cn1ccnc1C(O)c1ccccc1 (stereo unspecified)	none
